# The whole screen tested about 5,500 compounds, of which about 2,000 (36%) were called active. Inconclusive results (about 18%) are left out. Some of the results follow. Unmarked numbers belong to inactive results. Cut-off read from the data, not from the text of the source: active = normalized growth mostly below about 0.91 (no sharp cut-off); inconclusive = no clear call, values can overlap the other calls; inactive = mostly above about 0.92.
# Test: chemical genetic growth profiling, strain panel (AID 1159580);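 note: tested at 20 µM; growth read once vehicle control cultures reached saturation at 30 °C; 1 = growth at the plate median or of vehicle wells; lower values mean less growth of the strain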
# Details: S. cerevisiae deletion strains, growth OD
# [1] = locus YDL101C, strain DUN1, stronger effect = lower value
# [2] = locus YHR030C, strain SLT2, stronger effect = lower value
structure (smiles),measurement,setting,value
FC(F)(F)c1cc(NC(=S)SCCSC(=S)Nc2cc(C(F)(F)F)cc(C(F)(F)F)c2)cc(C(F)(F)F)c1,normalized growth,"locus YAR019C, strain CDC15, stronger effect = lower value",0.993
same,normalized growth,"locus YBL105C, strain PKC1, stronger effect = lower value",0.989
same,normalized growth,"locus YBR135W, strain CKS1, stronger effect = lower value",1
same,normalized growth,"locus YBR136W, strain MEC1, stronger effect = lower value",0.986
same,normalized growth,"locus YBR160W, strain CDC28, stronger effect = lower value",0.997
same,normalized growth,"locus YDL017W, strain CDC7, stronger effect = lower value",0.991
same,normalized growth,"locus YDL028C, strain MPS1, stronger effect = lower value",0.991
same,normalized growth,[1],1
same,normalized growth,"locus YDL108W, strain KIN28, stronger effect = lower value",0.99
same,normalized growth,"locus YDL132W, strain cdc53, stronger effect = lower value",0.988
same,normalized growth,"locus YDL214C, strain PRR2, stronger effect = lower value",0.889
same,normalized growth,"locus YDR052C, strain DBF4, stronger effect = lower value",1
same,normalized growth,"locus YDR054C, strain cdc34, stronger effect = lower value",0.994
same,normalized growth,"locus YDR226W, strain ADK1, stronger effect = lower value",0.994
same,normalized growth,"locus YDR477W, strain SNF1, stronger effect = lower value",0.951
same,normalized growth,"locus YER123W, strain YCK3, stronger effect = lower value",0.949
same,normalized growth,"locus YER133W, strain GLC7, stronger effect = lower value",0.911
same,normalized growth,"locus YFL009W, strain cdc4, stronger effect = lower value",1
same,normalized growth,"locus YFL029C, strain CAK1, stronger effect = lower value",0.994
same,normalized growth,"locus YFR003C, strain YPI1, stronger effect = lower value",0.993
same,normalized growth,"locus YFR019W, strain FAB1, stronger effect = lower value",1.01
same,normalized growth,"locus YFR028C, strain CDC14, stronger effect = lower value",0.993
same,normalized growth,"locus YGR040W, strain KSS1, stronger effect = lower value",0.951
same,normalized growth,"locus YGR052W, strain FMP48, stronger effect = lower value",1.04
same,normalized growth,"locus YGR092W, strain DBF2, stronger effect = lower value",0.993
same,normalized growth,[2],0.984
same,normalized growth,"locus YHR079C, strain IRE1, stronger effect = lower value",1.04
same,normalized growth,"locus YHR082C, strain KSP1, stronger effect = lower value",1.03
same,normalized growth,"locus YHR205W, strain SCH9, stronger effect = lower value",0.983
same,normalized growth,"locus YIL147C, strain SLN1, stronger effect = lower value",0.97
same,normalized growth,"locus YJL095W, strain BCK1, stronger effect = lower value",1.08
same,normalized growth,"locus YJL128C, strain PBS2, stronger effect = lower value",0.954
same,normalized growth,"locus YJL157C, strain FAR1, stronger effect = lower value",0.884
same,normalized growth,"locus YJR016C, strain ILV3, stronger effect = lower value",0.995
same,normalized growth,"locus YJR066W, strain TOR1 (second series), stronger effect = lower value",0.94
same,normalized growth,"locus YJR066W, strain TOR1, stronger effect = lower value",1.09
same,normalized growth,"locus YKL048C, strain ELM1, stronger effect = lower value",0.971
same,normalized growth,"locus YKL067W, strain YNK1, stronger effect = lower value",0.862
same,normalized growth,"locus YKL101W, strain HSL1, stronger effect = lower value",0.968
same,normalized growth,"locus YKL193C, strain SDS22, stronger effect = lower value",0.992
same,normalized growth,"locus YKL203C, strain TOR2, stronger effect = lower value",1.06
same,normalized growth,"locus YLR113W, strain HOG1, stronger effect = lower value",0.869
same,normalized growth,"locus YLR133W, strain CKI1, stronger effect = lower value",0.972
same,normalized growth,"locus YLR403W, strain SFP1, stronger effect = lower value",0.982
same,normalized growth,"locus YML070W, strain DAK1, stronger effect = lower value",0.908
same,normalized growth,"locus YMR001C, strain CDC5, stronger effect = lower value",0.997
same,normalized growth,"locus YMR205C, strain PFK2 (second series), stronger effect = lower value",0.988
same,normalized growth,"locus YMR277W, strain FCP1, stronger effect = lower value",0.986
same,normalized growth,"locus YNL006W, strain LST8, stronger effect = lower value",0.996
same,normalized growth,"locus YNL020C, strain ARK1, stronger effect = lower value",0.973
same,normalized growth,"locus YNL161W, strain CBK1, stronger effect = lower value",0.998
same,normalized growth,"locus YNL183C, strain NPR1, stronger effect = lower value",1.03
same,normalized growth,"locus YNL207W, strain RIO2, stronger effect = lower value",0.987
same,normalized growth,"locus YNL222W, strain SSU72, stronger effect = lower value",0.989
same,normalized growth,"locus YNL307C, strain MCK1 (second series), stronger effect = lower value",0.984
same,normalized growth,"locus YOL078W, strain AVO1, stronger effect = lower value",0.992
same,normalized growth,"locus YOL136C, strain PFK27, stronger effect = lower value",0.933
same,normalized growth,"locus YOR061W, strain CKA2, stronger effect = lower value",0.994
same,normalized growth,"locus YOR119C, strain RIO1, stronger effect = lower value",1.02
same,normalized growth,"locus YOR231W, strain MKK1, stronger effect = lower value",1.03
same,normalized growth,"locus YOR329C, strain SCD5, stronger effect = lower value",0.996
same,normalized growth,"locus YPL031C, strain PHO85, stronger effect = lower value",0.963
same,normalized growth,"locus YPL153C, strain RAD53, stronger effect = lower value",0.946
same,normalized growth,"locus YPL204W, strain HRR25, stronger effect = lower value",0.932
same,normalized growth,"locus YPL209C, strain IPL1, stronger effect = lower value",0.992
same,normalized growth,"locus YPL256C, strain CLN2, stronger effect = lower value",0.926
same,normalized growth,"locus YPR025C, strain CCL1, stronger effect = lower value",0.999
same,normalized growth,"locus YPR106W, strain ISR1, stronger effect = lower value",0.998
same,normalized growth,"locus YPR111W, strain DBF20, stronger effect = lower value",0.988
same,normalized growth,"strain NNK1, stronger effect = lower value",0.986
same,normalized growth,"strain TSCII, stronger effect = lower value",0.993
CC(C)(CC(=O)O)CC(=O)Nc1cc(C(F)(F)F)cc(C(F)(F)F)c1,normalized growth,"locus YAL013W, strain DEP1, stronger effect = lower value",0.997
same,normalized growth,"locus YBR229C, strain ROT2, stronger effect = lower value",1.01
same,normalized growth,"locus YCL061C, strain MRC1, stronger effect = lower value",1.03
same,normalized growth,[1],0.997
same,normalized growth,"locus YDL134C, strain PPH21, stronger effect = lower value",0.999
same,normalized growth,"locus YDR150W, strain NUM1, stronger effect = lower value",0.993
same,normalized growth,"locus YEL061C, strain CIN8, stronger effect = lower value",0.998
same,normalized growth,"locus YGR078C, strain PAC10, stronger effect = lower value",1.01
same,normalized growth,"locus YGR229C, strain SMI1, stronger effect = lower value",1
same,normalized growth,[2],1.01
same,normalized growth,"locus YHR087W, strain rtc3, stronger effect = lower value",1
same,normalized growth,"locus YJL187C, strain SWE1, stronger effect = lower value",1
same,normalized growth,"locus YJR043C, strain POL32, stronger effect = lower value",0.997
same,normalized growth,"locus YJR075W, strain HOC1, stronger effect = lower value",0.997
same,normalized growth,"locus YLR039C, strain RIC1, stronger effect = lower value",1.03
same,normalized growth,"locus YLR058C, strain SHM2 (second series), stronger effect = lower value",1.01
same,normalized growth,"locus YLR085C, strain ARP6, stronger effect = lower value",1.03
same,normalized growth,"locus YLR262C, strain YPT6, stronger effect = lower value",1.02
same,normalized growth,"locus YML094W, strain GIM5, stronger effect = lower value",0.969
same,normalized growth,"locus YMR219W, strain ESC1, stronger effect = lower value",1.01
same,normalized growth,"locus YMR263W, strain SAP30, stronger effect = lower value",1.05
same,normalized growth,"locus YMR307W, strain GAS1, stronger effect = lower value",0.967
same,normalized growth,"locus YNL153C, strain GIM3, stronger effect = lower value",1.01
same,normalized growth,"locus YNL298W, strain CLA4 (second series), stronger effect = lower value",1.01
same,normalized growth,"locus YNL322C, strain KRE1, stronger effect = lower value",0.973
same,normalized growth,"locus YNR030W, strain Alg12, stronger effect = lower value",0.537 (active)
same,normalized growth,"locus YOL006C, strain TOP1, stronger effect = lower value",0.964
same,normalized growth,"locus YPL055C, strain LGE1, stronger effect = lower value",1.01
same,normalized growth,"locus YPL241C, strain CIN2, stronger effect = lower value",0.639 (active)
same,normalized growth,"locus YPR135W, strain CTF4, stronger effect = lower value",1.06
